Records with an inconclusive call do not appear. The source made the active and inactive calls. Calls follow the shape of the full dose curve.
These compounds were tested against Peroxisome proliferator-activated receptor gamma (Homo sapiens) (UniProt P37231) (assay: qHTS assay to identify small molecule antagonists of the peroxisome proliferator-activated receptor gamma (PPARg) signaling pathway (AID 743191; also: nearly all actives have a fitted effect of over 30% in size)). Conditions: HEK293H PPARg-UAS-bla, beta-lactamase ratio, antagonist, 17 h; series mostly up to 62.6 µM; ratio activity, negative = inhibition: at the top concentration.
Peroxisome proliferator-activated receptor gamma (Homo sapiens), sequence (P37231 whole entry, looked up): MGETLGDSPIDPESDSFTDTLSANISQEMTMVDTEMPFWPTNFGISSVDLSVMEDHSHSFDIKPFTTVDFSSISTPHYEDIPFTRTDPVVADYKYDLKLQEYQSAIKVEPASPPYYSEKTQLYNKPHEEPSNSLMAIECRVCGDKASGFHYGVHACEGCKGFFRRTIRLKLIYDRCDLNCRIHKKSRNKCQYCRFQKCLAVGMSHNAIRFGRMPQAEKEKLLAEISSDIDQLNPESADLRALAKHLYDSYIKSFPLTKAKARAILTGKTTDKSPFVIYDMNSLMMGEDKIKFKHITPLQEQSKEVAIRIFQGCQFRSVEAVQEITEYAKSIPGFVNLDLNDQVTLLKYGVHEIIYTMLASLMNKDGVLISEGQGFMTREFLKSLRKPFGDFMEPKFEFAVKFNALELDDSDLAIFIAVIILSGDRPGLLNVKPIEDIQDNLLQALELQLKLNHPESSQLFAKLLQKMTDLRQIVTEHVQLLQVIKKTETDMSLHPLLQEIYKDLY
Source text: U.S. Tox21 Program National Center for Advancing Translational Sciences [NCATS] NIH Chemical Genomics Center [NCGC] U.S. Environmental Protection Agency [EPA] National Institutes of Environmental Health Sciences [NIEHS] National Toxicology Program [NTP] U.S. Food and Drug Administration [FDA] Tox21 Assay Overview: The peroxisome proliferator-activated receptors (PPARs) are lipid-activated transcription factors of the nuclear receptor superfamily with three distinct subtypes namely PPAR alpha, PPAR delta (also called PPAR beta) and PPAR gamma (PPARg). All these subtypes heterodimerize with Retinoid X receptor (RXR) and these heterodimers regulate transcription of various genes. PPAR-gamma receptor (glitazone receptor) is involved in the regulation of glucose and lipid metabolism. To identify the compounds that inhibit PPAR-gamma signaling, GeneBLAzer PPAR gamma UAS-bla HEK293H cell line (Invitrogen, Carlsbad, CA, USA) containing a beta-lactamase reporter gene under control of an Upstream Activator Sequence (UAS) was used to screen the Tox21 compound library.
Tox21 Assay Protocol Summary: PPARg-bla cells were dispensed at 3000 cells/6uL/well in 1536-well black wall/clear bottom plates using a Multidrop Combi (Thermo Fisher Scientific, Waltham, MA) dispenser. After the assay plates were incubated at 37C and 5% CO2 for 5 h, 23 nL of compounds dissolved in DMSO, positive controls or DMSO only was transferred to the assay plate by a Pintool station (Kalypsys, San Diego, CA). The assay plates were incubated at 37C for 17 h. After 1 uL of LiveBLAzerTM B/G FRET substrate was added using a Bioraptr Flying Reagent Dispenser (FRD) workstation (Beckman Coulter, Indianapolis, IN, USA), the plates were incubated at room temperature for 1 h, and fluorescence intensity was measured by an Envision plate reader (PerkinElmer, Shelton, CT).
% is scaled to controls: 0 for no effect and ±100 for the full control effect; potency is read from the fitted curve at half-maximal effect.

Row | SMILES | ratio activity, negative = inhibition | Potency
1 | Cc1ccccc1Cl | -4.55% (inactive) | 
2 | Cc1ccc([N+](=O)[O-])cc1N |  | inactive
3 | COc1c(Cl)ccc(Cl)c1C(=O)O | 15.4% (inactive) | 
4 | C[Si](C)(C)N[Si](C)(C)C |  | inactive
5 | NC(N)=S | 6.88% (inactive) | 
6 | CC(=O)OCCC(C)C | -4.96% (inactive) | 
7 | C1CCCNCC1 | -2.44% (inactive) | 
8 | COc1cc(NC(=O)CC(C)=O)c(OC)cc1Cl |  | 19.5 µM (active)
9 | CCc1cccc(O)c1 |  | inactive
10 | COC(=O)CCCCC(=O)OC |  | inactive
11 | CN=C(NC#N)NCCSCc1nc[nH]c1C | 0.187% (inactive) | 
12 | O=C(O)C1=NN(c2ccc(S(=O)(=O)O)cc2)C(=O)C1 | -10.9% (inactive) | 
13 | CCCCCC(C)=O | 12.6% [at 81.1 µM] (inactive) | 
14 | Cc1cc(CC(=O)O)n(C)c1C(=O)c1ccc(Cl)cc1 | -9.76% (inactive) | 
15 | COc1ccc(N)c(OC)c1 | -10.9% (inactive) | 
16 | CC[N+](CC)(CC(=O)Nc1c(C)cccc1C)Cc1ccccc1 | 9.15% (inactive) | 
17 | Oc1ccc(Cc2ccccc2O)cc1 | 1.71% [at 81.1 µM] (inactive) | 
18 | Cc1nnc(NS(=O)(=O)c2ccc(N)cc2)s1 | 1.86% (inactive) | 
19 | O=C1O[C@H]([C@H](O)CO)C(O)=C1O | 0.103% (inactive) | 
20 | C=C(CC(=O)O)C(=O)O | 10.2% [at 81.1 µM] (inactive) | 

Row | SMILES | ratio activity, negative = inhibition | Potency
21 | CC(=O)OC(C)(C)C1CC=C(C)CC1 (stereo not given) | -13.6% (inactive) | 
22 | CC(C)=CCC/C(C)=C/C=O |  | inactive
23 | CC1(C)C(=O)N(Cl)C(=O)N1Cl | 1.07% (inactive) | 
24 | NC(=O)c1ncn([C@@H]2O[C@H](CO)[C@@H](O)[C@H]2O)n1 | -32.2% (inactive) | 
25 | COc1c2ccoc2cc2oc(=O)ccc12 | -2.51% (inactive) | 
26 | Cc1ccc(C(C)C)cc1 | -5.38% (inactive) | 
27 | NC(=O)NC(N)=O |  | inactive
28 | O=C(Cl)c1ccc(C(=O)Cl)cc1 |  | inactive
29 | Cc1cc(C)c(O)c(C)c1 |  | inactive
30 | C[n+]1ccn(CCO)c1 |  | inactive
31 | Cc1ccncc1 |  | inactive
32 | CCCN(CCC)C(=O)SCC |  | inactive
33 | CC1=CC(=O)CC(C)(C)C1 | 24.4% (inactive) | 
34 | OCC(CO)(CO)CO |  | inactive
35 | CC/C=C(\C(=O)N[C@@H]1C(=O)N2C(C(=O)OCOC(=O)C(C)(C)C)=C(COC(N)=O)CS[C@H]12)c1csc(N)n1 |  | inactive
36 | CO[Si](CCCNCCN)(OC)OC |  | inactive
37 | CC(=O)C(C)C |  | inactive
38 | CC(COCC(C)OC(=O)c1ccccc1)OC(=O)c1ccccc1 (stereo not given) | 24.7% (inactive) | 
39 | O=C1CCCCCCCCCCC1 | -6.68% (inactive) | 
40 | CCCCC(=O)O |  | inactive

From PubChem BioAssay (Tox21)
